# Experimental data as given in PubChem BioAssay (NCATS).
# Inconclusive results are not listed. Active and inactive are the calls of the source. The call rests on the fitted dose curve; in most records, active means well fitted inhibition curve with a large enough effect; inconclusive means small, poorly fitted or top-dose-only effect; inactive means flat fitted curve, though single readings scatter.
# Experiments:
# Experiment in all cases: Cytotoxic Profiling of Annotated Libraries Using Quantitative High-Throughput Screening (AID 1296008); further: nearly all actives have a fitted effect of over 60% in size
# Conditions in all cases: Five cell lines viability, CellTiter-Glo ATP luminescence, 48-72 h; max response: hits give low values
# CRL-7250 = normal cell line; tested on: CRL-7250
# Procedure, shortened: (§1)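 Compounds were pin-transferred onto cells and incubated 48 or 72 hr at 37 degree Celsius, 95% humidity. CellTiter-Glo was added, plates sat 10 min at room temperature, then ATP-coupled luminescence was imaged as the viability read-out.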
# HaCat = tested on: HaCat
# Procedure, shortened: as §1
# HEK293 = tested on: HEK293
# Procedure, shortened: as §1
# NIH3T3 = tested on: NIH3T3
# Procedure, shortened: as §1
# KB-3-1 = tested on: KB-3-1
# Procedure, shortened: as §1
# On the % scale 0 is the no-effect control and ±100 the full control effect; potency means the concentration at half of the fitted maximal effect.
structure (smiles),measurement,setting,value
COc1cccc(CN(C(=O)CC(C)(C)C)[C@H]2C[C@H](C(=O)N3CCNCC3)N(Cc3ccc4c(c3)OCO4)C2)c1,outcome,CRL-7250,inactive
same,max response,HaCat,-6.86% (inactive)
Cc1cccc(C#Cc2cc(F)cc(C#N)c2)n1,max response,CRL-7250,-2.01% (inactive)
same,max response,HaCat,-1.48% (inactive)
Cc1cc(C(=O)Nc2cc(Nc3ccc4c(/C=C/c5ccccn5)n[nH]c4c3)ccc2F)n(C)n1,Potency,CRL-7250,18.4 µM (active)
same,Potency,HEK293,11.6 µM (active)
same,Potency,NIH3T3,0.731 µM (active)
c1ccc(-c2ccc(CNc3nc(-c4ccccn4)nnc3-c3ccccc3)cc2)cc1,Potency,CRL-7250,5.8 µM (active)
same,Potency,HEK293,5.17 µM (active)
same,Potency,NIH3T3,3.66 µM (active)
C=C1C(=O)O[C@H]2C3=C(C)CCC[C@]3(C)C(=O)C[C@@H]12,Potency,CRL-7250,18.4 µM (active)
same,Potency,HEK293,5.8 µM (active)
same,Potency,NIH3T3,16.4 µM (active)
CNC(=O)[C@@H](c1ccccc1)N1CCc2cc(OC)c(OC)cc2[C@@H]1CCc1ccc(C(F)(F)F)cc1,max response,CRL-7250,-4.36% (inactive)
same,Potency,HEK293,16.4 µM (active)
same,max response,NIH3T3,-22.6% (inactive)
CC(=O)OC1C(OC(=O)c2ccccc2)C2C(C)(C)CCC(OC(C)=O)C2(C)C23CCC(C)(C2)C(=O)CC13 (stereo not given),outcome,CRL-7250,inactive
same,max response,HaCat,-16.6% (inactive)
same,max response,KB-3-1,6.15% (inactive)
same,outcome,NIH3T3,inactive
O=C(NCC(=O)N1CCCC1)Nc1ccc2cnccc2c1,max response,CRL-7250,-0.26% (inactive)
same,max response,HaCat,-20.6% (inactive)
same,max response,KB-3-1,-4.72% (inactive)
same,max response,NIH3T3,-5.01% (inactive)
Cc1c(F)ccc(C(=O)Nc2cc([N+](=O)[O-])ccc2N2CCN(C)CC2)c1Cl,max response,CRL-7250,1.68% (inactive)
same,max response,HaCat,0.293% (inactive)
same,outcome,KB-3-1,inactive
same,max response,NIH3T3,1.43% (inactive)
CCOc1ccc(Cc2nc(-c3c(C)nc4ccccn34)cs2)cc1,Potency,CRL-7250,0.0517 µM (active)
same,max response,HaCat,-17.5% (inactive)
same,Potency,KB-3-1,0.0259 µM (active)
same,Potency,NIH3T3,0.0461 µM (active)
Cn1cc(-c2ccc(S(=O)(=O)n3ccc(/C=C/C(=O)Nc4ccccc4N)c3)cc2)cn1,Potency,CRL-7250,9.2 µM (active)
same,max response,HaCat,-149% (inactive)
same,Potency,KB-3-1,1.46 µM (active)
same,Potency,NIH3T3,4.61 µM (active)
O=C(c1ccc(Cl)cc1)N1CCN(c2ccnc3cc(Cl)ccc23)CC1,max response,CRL-7250,3.03% (inactive)
same,max response,HaCat,-18.2% (inactive)
same,max response,KB-3-1,-24.7% (inactive)
same,max response,NIH3T3,-1.68% (inactive)
C=CCC1=C[C@]2(OC)[C@H](C)[C@@H](c3ccc4c(c3)OCO4)O[C@]2(OC)CC1=O,max response,CRL-7250,-2.76% (inactive)
same,max response,HaCat,-12.1% (inactive)
same,max response,KB-3-1,-2.11% (inactive)
same,max response,NIH3T3,1.18% (inactive)
Cc1nc(N2CCN(C(=O)c3ccco3)CC2)c2c3c(sc2n1)CCCC3,max response,CRL-7250,-5.8% (inactive)
same,max response,HaCat,1.01% (inactive)
same,max response,KB-3-1,-12.8% (inactive)
same,max response,NIH3T3,1.1% (inactive)
CCC(C)C(=O)OC12C(OC(C)=O)C(C)C3(O)C(C=C(CO)CC4(O)C(=O)C(C)=CC43)C1C2(C)C (stereo not given),max response,CRL-7250,-7.79% (inactive)
same,max response,HaCat,-11.4% (inactive)
same,outcome,KB-3-1,inactive
same,outcome,NIH3T3,inactive
COc1ccc(CCc2nc3cc(-c4c(C)noc4C)ccc3n2CC(C)N2CCOCC2)cc1Cl (stereo not given),max response,CRL-7250,-13.4% (inactive)
same,max response,HaCat,-1.2% (inactive)
same,max response,KB-3-1,0.0649% (inactive)
same,max response,NIH3T3,-17.1% (inactive)
C=C[C@H](/C=C\c1ccc(O)cc1)c1ccc(O)cc1,max response,CRL-7250,-3.27% (inactive)
same,max response,HaCat,1.54% (inactive)
same,max response,KB-3-1,-11.7% (inactive)
same,outcome,NIH3T3,inactive
Cn1cc(C2=C(c3coc4ccccc34)C(=O)NC2=O)c2cc(Br)ccc21,max response,CRL-7250,2.54% (inactive)
same,max response,HaCat,3.32% (inactive)
same,outcome,KB-3-1,inactive
same,outcome,NIH3T3,inactive
CC1OC(OC2C(O)COC(O[C@@H]3[C@@H](O)[C@@H](O)[C@H](OC4C(OC(=O)[C@]56CCC(C)(C)CC5C5=CCC7[C@@]8(C)C[C@H](O)[C@H](OC9OC(CO)C(O)C(O)C9O)[C@@](C)(CO)C8[C@H](O)C[C@@]7(C)[C@]5(C)CC6)OCC(O)C4O)O[C@H]3C)C2O)C(O)C(O)C1O (stereo not given in full),max response,CRL-7250,-12.5% (inactive)
same,max response,HaCat,0.653% (inactive)
same,max response,KB-3-1,8.32% (inactive)
same,max response,NIH3T3,2.11% (inactive)
CC(=O)O[C@@H]1CC2C(/C=C(\C)C(=O)[C@@]3(O)C[C@@H](C)[C@H](OC(=O)c4ccccc4)C3/C=C/1C)C2(C)C (stereo not given in full),outcome,CRL-7250,inactive
same,max response,HaCat,-1.64% (inactive)
same,outcome,KB-3-1,inactive
same,max response,NIH3T3,1.35% (inactive)
CC(C)C(C)C(O)C1CC23CC(=O)C4(O)C(=C2CCC3C1C)C=CC1(O)CC(O)CCC14C (stereo not given),max response,CRL-7250,-22.9% (inactive)
same,max response,HaCat,2.09% (inactive)
same,max response,KB-3-1,5.36% (inactive)
same,max response,NIH3T3,-0.33% (inactive)
Cc1ccc(N2CCN(CCC3NC(=O)c4ccccc43)CC2)cc1C (stereo not given),max response,CRL-7250,4.52% (inactive)
same,max response,HaCat,-0.27% (inactive)
same,max response,KB-3-1,-2.29% (inactive)
same,max response,NIH3T3,0.934% (inactive)
